Experimental data from PubChem BioAssay (NCI).
This is part of a sample that, as a whole, favours compounds with a hit. Of some 79,000 tested, about 15% had one in any assay. Values without a mark were called inactive. Active and inactive are the calls of the source. Rule as the data show it: active = growth inhibition above about 70%; inactive = the rest.

How the values were obtained:
[1] = NCI Yeast Anticancer Drug Screen. Data for the rad50 strain (AID 155);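 also: 0% = growth of vehicle-only cultures of the same strain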; details: S. cerevisiae rad50 strain growth inhibition, active compounds read high
Summary of the method: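 A DNA repair-deficient yeast mutant serves as the test organism; compound-induced growth inhibition is calculated against vehicle-treated cells.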

[2] = NCI Yeast Anticancer Drug Screen. Data for the mec2-1 strain (AID 157); details: S. cerevisiae mec2-1 strain, active compounds read high
Summary of the method: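 Strain: mec2-1 (DNA repair/cell cycle alteration). Compound exposure, then growth measured; inhibition expressed relative to vehicle.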

[3] = NCI Yeast Anticancer Drug Screen. Data for the sgs1 mgt1 strain (AID 161);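 also: 0% = growth of cultures given vehicle only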; details: S. cerevisiae sgs1 mgt1 strain, active compounds read high
Summary of the method: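 Mutant yeast exposed to compound; growth scored against vehicle-only wells.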

[4] = NCI Yeast Anticancer Drug Screen. Data for the cln2 rad14 strain (AID 165);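 also: 0% = growth equal to vehicle treated cultures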; details: S. cerevisiae cln2 rad14 strain, active compounds read high
Summary of the method: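 Compounds are applied to the cln2 rad14 yeast strain, and growth is then compared with that of vehicle-treated cultures to give inhibition.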

[5] = NCI Yeast Anticancer Drug Screen. Data for the bub3 strain (AID 167); details: S. cerevisiae bub3 mutant strain, active compounds read high
Summary of the method: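 Inhibition values come from growth of compound-treated mutant yeast normalised to vehicle-treated controls.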

[6] = NCI Yeast Anticancer Drug Screen. Data for the mlh1 rad18 strain (AID 175); details: S. cerevisiae mlh1 rad18 strain growth inhibition, active compounds read high
Summary of the method: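 Read-out is yeast growth inhibition, calculated against vehicle-only controls. The compound was applied to a strain engineered with DNA damage repair alterations.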

[7] = at 5.0 µM (retest, dose inferred, filed as 0.5)
[8] = at 50.0 µM (retest, dose inferred, filed as 5.0)

SMILES	growth inhibition [1, 7]	growth inhibition [1, 8]	growth inhibition ([1]; at 50.0 µM)	growth inhibition [2, 7]	growth inhibition [2, 8]	growth inhibition ([2]; at 50.0 µM)	growth inhibition [3, 7] [%]	growth inhibition [3, 8]	growth inhibition ([3]; at 50.0 µM)	growth inhibition [4, 7] [%]	growth inhibition [4, 8]	growth inhibition ([4]; at 50.0 µM)	growth inhibition [5, 7] [%]	growth inhibition [5, 8]	growth inhibition ([5]; at 50.0 µM)	growth inhibition [6, 7]	growth inhibition [6, 8]	growth inhibition ([6]; at 50.0 µM)
Cc1c2cnccc2c(C)c2c1c1ccccc1n2CCCCCCNCc1ccccc1	9%	95% (active)	99% (active)	-1%	76% (active)	99.2% (active)	1	91% (active)	99.3% (active)	2	83% (active)	98.2% (active)	2	74% (active)	98.8% (active)	-3%	97% (active)	99% (active)
O=C(N/C(=C\c1ccccc1)C(=O)N1CCN(c2ccccc2)CC1)c1ccccc1	-9%	6%	90.2% (active)	-4%	-2%	93.2% (active)	-7	7%	95.3% (active)	-12	0%	87.8% (active)	-4	10%	88.3% (active)	0%	6%	91.7% (active)
Cc1cc(C)cc([C@H](C)N=Cc2cc(Br)ccc2O)c1	11%	95% (active)	96% (active)	-14%	95% (active)	95.8% (active)	-1	87% (active)	89.9% (active)	-4	96% (active)	86.3% (active)	-10	98% (active)	95.2% (active)	2%	96% (active)	97.5% (active)
COC1/C=C/OC2(C)Oc3c(C)c(O)c4c5c(cc(O)c4c3C2=O)N=C(O5)/C(C)=C\C=C\C(C)C(O)C(C)C(O)C(C)C(OC(C)=O)C1C (stereo unspecified)	5%	99% (active)	55.2%	-71%	99% (active)	60%	-60	96% (active)	53.6%	28	99% (active)	53.5%	3	99% (active)	48.5%	4%	98% (active)	60.6%
C=C1N(S(=O)(=O)c2ccc(C)cc2)C(=O)OCC12CCCC2	-22%	3%	2.2%	-15%	-21%	-1.5%	-21	9%	20%	-21	5%	8.9%	-16	43%	54.2%	-24%	-2%	3.5%
CN(C)CC(CN(C)C)C(=O)c1ccc2c(c1)OCO2	-8%	-30%	84.7% (active)	-15%	-13%	87% (active)	-10	-20%	92.6% (active)	-6	-8%	58.1%	-5	25%	58.6%	0%	-20%	93% (active)
NC1=NOC(=O)C1Cc1ccccc1 (stereo unspecified)	-2%	-1%	2.3%	0%	-4%	8%	-1	-2%	1.8%	-7	-4%	76.8% (active)	2	-3%	-6.95%	-2%	-2%	15.6%
CCOc1ccccc1/C=N/Nc1nnc(N/N=C/c2ccccc2OCC)c2ccccc12	0%	42%	44%	9%	64%	48.8%	-24	38%	41.5%	-10	58%	45.2%	-4	54%	44.2%	7%	80% (active)	43.9%
COc1cc2c(c(OC)c1OC)-c1ccc(=O)c(OC)cc1[C@@H](N)CC2	25%	22%	-5.6%	22%	16%	-26.4%	22	21%	-12.5%	24	32%	-15.4%	25	19%	-5.1%	29%	26%	-49.5%
OC(Cc1ccccc1)(Cc1ccccc1)c1ccccc1	20%	98% (active)	88.5% (active)	13%	99% (active)	78.2% (active)	-3	99% (active)	78% (active)	3	98% (active)	93.9% (active)	-14	97% (active)	88.3% (active)	-6%	99% (active)	96% (active)
COc1cc([C@H]2c3c(cc(OC)c(OC)c3OC)CC3COC(=O)[C@@H]32)cc2c1OCO2 (stereo partly specified)	4%	37%	95.5% (active)	2%	25%	98.8% (active)	9	38%	52.2%	1	4%	98.5% (active)	-2	53%	99.3% (active)	-2%	9%	97.5% (active)
Brc1ccc(N2COc3ccc4ccccc4c3C2)cc1	9%	-23%	19.2%	19%	-1%	35.5%	16	-4%	62.4%	-17	-3%	0.95%	9	-3%	77.9% (active)	16%	2%	46.4%
O=C1CCC(C(c2ccccc2)(c2ccccc2)c2ccccc2)CC1=O (stereo unspecified)	0%	99% (active)	-11.1%	-1%	98% (active)	16.9%	0	99% (active)	-5.2%	-14	99% (active)	22.5%	-3	99% (active)	0.85%	-1%	99% (active)	-10.2%
Cc1nc2ccc3c(ccc4nc(C)c(N=Nc5ccc(C(=N)N)cc5)c(O)c43)c2c(O)c1N=Nc1ccc(C(=N)N)cc1	5%	89% (active)	93.8% (active)	0%	95% (active)	95.6% (active)	-1	70% (active)	85.2% (active)	-4	81% (active)	87% (active)	-6	58%	93.3% (active)	2%	77% (active)	90.7% (active)
CC(=O)c1cc(I)c(O)c2ncccc12	96% (active)	99% (active)	90.3% (active)	93% (active)	99% (active)	92.5% (active)	29	98% (active)	93% (active)	69	96% (active)	88.8% (active)	28	95% (active)	89.5% (active)	100% (active)	100% (active)	87.9% (active)
O=C(N/N=C/c1ccccn1)c1ccccc1[O-].O=C(N/N=C/c1ccccn1)c1ccccc1[O-].[Co+2]	5%	0%	38.2%	21%	0%	48.1%	13	5%	42.5%	14	2%	72.8% (active)	17	2%	99.2% (active)	18%	-2%	66.8%
C/C=C(\C)C(=O)OC1C2C(C)=CC(=O)C(O)C2(C)C2C3(O)OCC24C1OC(=O)C(O)C4C(C)C3O (stereo unspecified)	-2%	54%	84.2% (active)	15%	30%	72.5% (active)	9	42%	71.7% (active)	8	67%	78.5% (active)	-13	51%	75.8% (active)	-33%	66%	34.5%
O=[N+]([O-])c1ccc2c(c1)/C(=C/c1ccc(O)cc1)c1ccccc1-2	9%	86% (active)	88.3% (active)	1%	82% (active)	88.8% (active)	2	82% (active)	91.3% (active)	-2	84% (active)	86.8% (active)	-2	85% (active)	88.6% (active)	6%	83% (active)	88.8% (active)
CN1N=C2c3ccccc3CC[C@H]2C1c1cccc(O)c1 (stereo partly specified)	-36%	65%	52.7%	5%	34%	23.4%	-16	88% (active)	69.2%	24	83% (active)	43.8%	21	78% (active)	67.2%	-16%	82% (active)	35.9%
CC1=C(C(=O)Nc2cc(C)ccc2C)C(c2cccc([N+](=O)[O-])c2)C(C(=O)Nc2cc(C)ccc2C)=C(C)N1	8%	49%	-12.3%	19%	72% (active)	34.5%	19	34%	26.7%	5	61%	19.2%	17	74% (active)	29.6%	17%	65%	31.6%
CCC(C(c1ccc(Cl)cc1)c1ccc(Cl)c(Cl)c1)[N+](=O)[O-] (stereo unspecified)	4%	12%	8.3%	0%	17%	-4.05%	4	12%	14.1%	4	30%	34%	19	38%	47.5%	1%	32%	5.3%
Cc1ccccc1N1C(=O)c2ccccc2C1=O	1%	8%	61.1%	-6%	11%	98.8% (active)	1	7%	90.1% (active)	6	9%	83.3% (active)	1	16%	98.2% (active)	0%	8%	84% (active)
O=C(N/C(=C\c1ccc(Oc2ccc(Cl)c(Cl)c2)cc1)c1nc2ccccc2[nH]1)c1ccccc1	29%	97% (active)	97.8% (active)	10%	97% (active)	98.3% (active)	10	97% (active)	98% (active)	13	65%	95.6% (active)	15	95% (active)	97.2% (active)	6%	89% (active)	98.2% (active)
CCN(CC)CCCNc1c2c(Cl)cc(Cl)cc2nc2nc(=O)[nH]c(C)c12	9%	12%	8.75%	8%	16%	0.9%	-28	6%	8.8%	-13	4%	39%	-19	8%	34.5%	7%	17%	42.2%
CC(C)(C)SC(=O)C1(C)OC1c1ccc([N+](=O)[O-])cc1 (stereo unspecified)	-6%	45%	53%	-4%	-3%	67.8%	-5	51%	62.3%	5	-2%	-20.8%	0	13%	29.8%	-5%	49%	79.8% (active)
CCC(=O)Nc1ccc(NC(C)=O)cc1	-6%	-9%	-17.6%	-9%	1%	-6.9%	-5	6%	-8.65%	6	-16%	-11.6%	-10	-3%	23.2%	-8%	-28%	-8.9%
CC1=C/C(=C\C=C2/N(C)c3c(C)cccc3C2(C)C)C(=O)c2ncccc21	28%	98% (active)	94.2% (active)	28%	99% (active)	29.7%	19	98% (active)	70.8% (active)	9	98% (active)	24.6%	49	98% (active)	64.6%	45%	98% (active)	63.2%
